According to PubChem BioAssay AID1347416 (National Center for Advancing Translational Sciences (NCATS), 2020):
Out of some 4,100 compounds screened, about 1,600 (39%) were called active. About 25% were inconclusive and are not listed. Calls follow the shape of the dose curve; as a rule, active = well fitted inhibition curve with a large enough effect; inconclusive = small, poorly fitted or top-dose-only effect; inactive = no such curve, though single readings can be large or run the other way. The list shows a part of the results. Entries that show only a call come without a potency.

Assay: qHTS Validation assay for Inhibitors of Plasmodium falciparum Dd2 growth in vitro; also: nearly all actives have a fitted effect of over 70% in size
Conditions: P. falciparum Dd2 in RBCs, SYBR Green growth, 72 h; series mostly up to 28.7 µM
Description: Malaria, a parasitic disease spread to humans through the bite of a Plasmodium infected Anopheles mosquito, continues to be a global health burden affecting millions of people, with an estimated 228 million cases and 405,000 deaths in 2018. Concerns about safety and limitations of current antimalarial treatments strongly emphasize the need to develop new therapeutic options. The scarce number of chemotypes and validated drug targets with efficacy against the liver stage, have hindered development of new antimalarials. To address this, a chemoprophylactic drug discovery effort was conducted through a combined phenotypic high-throughput asexual blood stage and liver stage screen, providing a robust foundation to identify liver-stage active lead chemotypes. Compounds were initially screened against Plasmodium falciparum Dd2 strain parasites using a in vitro SYBRGreen-1 based 72 hr proliferation assay to identify novel chemotypes to advance to liver stage assays. NIH/NCATS Early Translation Branch Assay Submitter (PI): Anton Simeonov Ph.D.
[…] Assay Protocol: PROTOCOL TABLE (as described by Inglese et al., 2007) SEQUENCE No. (e.g., 1, 2, 3, etc.); PARAMETER (e.g., Cells, Incubation, Reagent, etc.); VALUE; DESCRIPTION SEQUENCE, Parameter, Description 1; Reagent; 3 uL complete malaria growth medium, 1536 TC treated Black clear bottom plate 2; Controls; 23 nL positive control artesunate (300 nM final) to column 1; Neutral control DMSO to columns 2-4 3; Compound; 23 nL of compounds in dose response concentration (29 uM to 0.5 nM final) 4; Reagent; 5 uL malaria infected red blood cells (2.5% hematocrit final, 0.3% parasitemia 5; Time; 72 hours at 37C (5% O2, 5% CO2, 90% N2; 95% Rh) 6; Reagent; 2 uL lysis buffer/SYBRGreen-1, 25 sec shake immediately following dispense 7; Time; ~16 hours at 37C (5% O2, 5% CO2, 90% N2; 95% Rh) 8; Detector; EnVision (PerkinElmer) bottom read at 485/14nm excitation and 535/25 nm emission NOTES (numbers refer to sequence above): 1; Complete Malaria Growth Media: 1X RPMI-1640 w/L-glutamine, 5.5g/L Albumax II, 367 uM Hypoxanthine, 25 mM HEPES, 0.25% Sodium Bicarbonate, 35 uM Gentamicin sulfate 2; Controls were added using the Kalypsis Pintool (Wako USA) equipped with 1536 pinhead 3; Compounds were added in a 7-point, titration with a high final concentration of 29 uM by Pintool from seven inter-plate titrations of library plates and two DMSO control plates at the beginning and end (see Yasgar et al., 2008). 4; Red blood cells infected with Plasmodium falciparum Dd2 parasites were used. 6; Lysis buffer: 20 mM Tris-HCl, 10 mM EDTA, 0.16% Saponin, 1.6% Triton-X, 10X SYBR Green. REFERENCE: Inglese J, Shamu CE, Guy RK. 2007. Reporting data from high-throughput screening of small-molecule libraries. Nat Chem Biol. doi:10.1038/nchembio0807-438 Yasgar A, Shinn P, Jadhav A, Auld D, Michael S, Zheng W, Austin CP, Inglese J, Simeonov A. 2008. Compound Management for Quantitative High-Throughput Screening. J Lab Autom 13:79-89. doi:10.1016/j.jala.2007.12.004
Potency is read from the fitted curve at half-maximal effect.

SMILES | Potency
CC1=C[C@@H](CN2CCC[C@H]2CO)[C@H](C(C)C)C[C@H]1Cc1nnc(-c2ccc(N(C)C)cc2)o1 | 13.3 µM (active)
CCOc1ccc(-c2cc3c(=O)n(CCNC(=O)c4ccccc4)ccn3n2)cc1 | inactive
COc1cccc(CN2CCC(N3CC(OCC4CC4)C34CCCCC4)CC2)n1 (centres undefined) | 4.22 µM (active)
CCOc1ccc(C(=O)Nc2cc(C)on2)cc1 | inactive
Cc1cc(C)n2nc(C(=O)N3CCN4C(=O)CN(C)C(=O)C4C3)cc2n1 (centres undefined) | inactive
COC(=O)CSc1nc2c(c(-c3ccco3)c1C#N)CCCC2 | inactive
COc1cccc(CN2CCc3c(cc(C(=O)NCc4ccccn4)n3C)C2)c1 | 15 µM (active)
COc1ccc(C(=O)N2CCN3C(=O)N(C4CCOCC4)C[C@H]3C2)cc1 | inactive
CCCN(CC1CC1)C(=O)[C@@H]1COCC(=O)N1Cc1ccccc1 | inactive
COc1ccc(-c2nc3ccccc3s2)cc1NC(=O)c1cc2ccccc2o1 | inactive
CCOc1ccc(N2C(N)=NC(N)=NC2(C)C)cc1 | inactive
CCC(Oc1ccccc1)C(=O)Nc1cc(C(F)(F)F)ccc1N1CCOCC1 (centres undefined) | 7.5 µM (active)
CCOC(=O)C1=Nc2ccccc2C1=[N+]=[N-] | 4.22 µM (active)
O=C(Nc1nc(-c2ccccn2)cs1)c1ccc(F)c(S(=O)(=O)N2CCOCC2)c1 | 2.11 µM (active)
CCOC(=O)c1ccccc1NC(=O)c1cn(CC(C)C)c(=O)c2cc(OC)c(OC)cc12 | 8.41 µM (active)
COc1ccc(C(=O)Nc2ccc([C@H]3OCC(=O)N(C(C)C)[C@@H]3CO)cc2)cc1 | inactive
Cc1nc(-c2ccc(Cl)cc2)sc1CCNC(=O)c1ccco1 | inactive
O=C(c1ccc2c(c1)OCO2)N1CCC2(CC1)COc1ccccc1CN2 | 5.31 µM (active)
CCOC(=O)c1c(NC(=O)CSc2cn(CCNC(=O)c3cccc(C(F)(F)F)c3)c3ccccc23)sc2c1CCC2 | inactive
CC(C)(C)CN[C@H]1C[C@@H](Cc2cc(CN3CCOCC3)on2)C1(C)C | inactive
Cc1cnc(C2CCC2)n1C1CCCN(C(=O)CCCc2ccccc2)C1 (centres undefined) | 15 µM (active)
CCN(CC)c1ccc(C(=O)NCc2nnc3c(-c4nc(C(C)C)no4)cccn23)cc1 | inactive
COc1ccc2[nH]cc(CCNC(=O)C3(Cc4ccccc4)CCCCC(=O)N3)c2c1 (centres undefined) | 5.96 µM (active)
CCc1ccc(OCC(=O)N(Cc2ccc(C(C)C)cc2)C2CCS(=O)(=O)C2)cc1 (centres undefined) | inactive

SMILES | Potency
CC(C)OCc1cc(CN2CCN(c3cccc(C(F)(F)F)c3)CC2)c(O)c2ncccc12 | 6.68 µM (active)
O=C(NCc1cc(F)ccc1F)C1CCN(c2cn[nH]c(=O)c2)C1 (centres undefined) | inactive
Cc1noc(C)c1-c1cc2cc(CN(C)C)oc2c(NCCc2ccccc2)n1 | 13.7 µM (active)
Cc1occc1C(=O)N1CCN(C(c2ccccc2)c2ccccc2)CC1 | 10.6 µM (active)
CCOc1ccc(NC(=O)c2ccc3c(c2)N(C)C2CCCN2C3=O)cc1 (centres undefined) | inactive
Cc1cccc(CCNC(=O)CCS(=O)(=O)c2cc3c(cc2Cl)NC(=O)CO3)c1 | inactive
Cc1ccc(S(=O)(=O)NCc2nc3nc(C)cc(C)n3n2)c(C)c1 | inactive
CC(Oc1ccc(F)cc1)C(=O)Nc1cc(C(F)(F)F)ccc1-n1cncn1 (centres undefined) | 1.68 µM (active)
CCOC(=O)c1c(NC(=O)/C=C/c2ccc(OCC)cc2)sc2c1CCC2 | inactive
CCN1c2cc(C(=O)Nc3cccc(Cl)c3)ccc2C(=O)N2CCCCC21 (centres undefined) | inactive
Cc1cccc(Nc2cc(C)c3c(O)cccc3n2)c1C | 4.73 µM (active)
COCC(=O)NC1CCC12CCN(C(=O)c1ccc(C)nc1)CC2 (centres undefined) | inactive
Cc1ccc(C(=O)N2CCCn3cc(-c4cccc(C#N)c4)nc32)cc1 | inactive
Cc1ccc(-c2nc(NC(=O)c3cc(C(C)(C)C)nn3C)sc2C)cc1Cl | 10.6 µM (active)
O=C(c1ccc(OC2CCN(Cc3c[nH]c4ccccc34)CC2)cc1)N1CCCCC1 | 15 µM (active)
Cc1cccc(C(=O)N2CCc3cc(CNC(=O)c4ccc(Br)o4)ccc32)c1 | 9.44 µM (active)
COc1ccc2c(c1)OC(C)(C)C(c1ccccc1)C2c1ccc(OCCN2CCCC2)cc1 (centres undefined) | 6.68 µM (active)
COc1cc2nc(NCc3ccc(C)cc3)n3nc(-c4ccccc4)nc3c2cc1OC | 0.266 µM (active)
CCOc1ccc(NC(=O)c2ccc(-c3nnc4ccc(NC(=O)C5CC5)cn34)cc2)cc1 | 2.99 µM (active)
O=[S+]1([O-])NCC2(CCCN(Cc3ccc(OC(F)(F)F)cc3)C2)Nc2ccccc21 (centres undefined) | inactive
O=C(c1ccco1)N1CCC(Oc2ccccc2-c2nc(-c3ccccc3)no2)C1 (centres undefined) | inactive
O=C1Nc2ccccc2CC12CCCCN2Cc1ccc(C(F)(F)F)cc1 (centres undefined) | inactive
CC(C)CN1C(=O)c2cccn2CC1CNC(=O)c1ccccc1 (centres undefined) | inactive
COc1ccc(-c2cc3ccc(O)c(CN4CCCC(C)C4)c3oc2=O)cc1 (centres undefined) | 2.37 µM (active)

SMILES | Potency
CCN1CCC(OCCCNC(=O)C2(CCO)CC23CCOCC3)CC1 (centres undefined) | inactive
CCOC(=O)Cn1c2c(c(=N)c3c1CCC3)CCCC2 | inactive
CCN(CC)CCN1C(=O)c2ccccc2NC1c1ccc(Br)cc1 (centres undefined) | 1.5 µM (active)
CC(=O)N1CCN([C@H]2[C@@H]3OC[C@@H](O3)[C@@H](NC(=O)Nc3ccccc3)[C@@H]2O)CC1 | inactive
CN(C)c1ccc(C(=O)N[C@H]2CO[C@H]3[C@@H]2OC[C@@H]3n2cc(COc3ccccc3)nn2)cc1 | inactive
CCC(=O)N1CCN(C2CCN(Cc3ccccn3)C2=O)CC1 (centres undefined) | inactive
O=C(c1cccc(Cl)c1)N1CCC(c2nc3c(nnn3Cc3ccc(F)cc3F)c(=O)[nH]2)CC1 | 5.96 µM (active)
CCc1cccc2sc(N3CCN(C(=O)c4ccc([N+](=O)[O-])o4)CC3)nc12 | 1.06 µM (active)
O=C1NCCCCCCN(C(=O)C2CCCC2)[C@H]2CCCC[C@@H]12 | inactive
COc1ccc(CNC(=O)C2CCN(C(=O)c3cc4c(=O)[nH]c(C)cn4n3)CC2)cc1 | inactive
C=C(C)COc1ccc(-c2n[nH]c(C)c2-c2ccccc2)c(O)c1 | 4.73 µM (active)
Cc1noc(-c2cn(C3CCN(C(=O)C(C)Oc4ccc(Cl)cc4)CC3)nn2)n1 (centres undefined) | inactive
O=c1cc(-c2cccnc2)oc2c(-c3ccccc3Oc3ccccc3)nccc12 | 17.2 µM (active)
COc1ccc(Oc2c(C(F)(F)F)oc3c(CN4CCCC(C)C4)c(O)ccc3c2=O)cc1 (centres undefined) | 2.37 µM (active)
CCOC(=O)C1(Cc2ccccc2C(F)(F)F)CCNCC1 | inactive
Cc1nc2c(c(-c3ccc(O)cc3)n1)CN(Cc1ccc(C(F)(F)F)cc1)CCC2 | 4.22 µM (active)
CCc1noc(-c2cn(C3CCCN(C(=O)c4ccc5c(c4)OCO5)C3)nn2)n1 (centres undefined) | inactive
CCN(CC)C(=O)[C@@H]1CCCN1[C@H](Cc1ccccc1)C(=O)NC | inactive
COc1ccc(C(C)NC(=S)NC2CCCC2)cc1OC (centres undefined) | 6.68 µM (active)
CCOC(=O)c1c(C)[nH]c(C)c1S(=O)(=O)N1CCCC(C(=O)N2CCN(c3cccc(C)c3C)CC2)C1 (centres undefined) | 1.33 µM (active)
CCOC(=O)N1CCc2c(sc3c2c(=O)n(CCc2ccccc2)c(=O)n3Cc2c(F)cccc2Cl)C1 | 2.66 µM (active)
CN(C1CCc2nn(CC3CC3)c(=O)n2CC1)S(=O)(=O)c1cccs1 (centres undefined) | inactive
COc1ccc(/C(C)=N/NC(=S)NCCc2ccccc2)c(O)c1 | 3.35 µM (active)
COCCn1c(=O)n([C@H]2CCCN(C(=O)CC3CCCCC3)C2)c2ncccc21 | inactive

SMILES | Potency
COc1ccc(CCNc2nc3cc(OC)c(OC)cc3c3nc(-c4ccccc4)nn23)cc1OC | 2.37 µM (active)
Cc1cccc(C(=O)NCc2nnc3c(-c4nc(C(C)C)no4)cccn23)c1 | inactive
O=C(Nc1ccncc1)C1c2ccccc2Oc2ccccc21 | inactive
Cc1ccc(NC(=O)Cn2c(=O)n(-c3ccc(C)cc3)c(=O)c3ccc(C(=O)NCc4ccccc4Cl)cc32)cc1 | 5.31 µM (active)
Cc1ccccc1C(=O)N1CCC2(CC1)NC(=O)N(c1ccc(F)cc1)N2 | inactive
CCOC(=O)c1cccc(NC(=O)C2=C(C)C(=O)OC23CCCCC3)c1 | inactive
O=C(Nc1sc2c(c1C(=O)NCc1ccco1)CCCC2)c1cc(=O)c2ccccc2o1 | 10.6 µM (active)
Cc1cn2nc(C(=O)N3CCC(C(=O)NCc4cccnc4)CC3)cc2c(=O)[nH]1 | inactive
CNC(=O)[C@@H]1C[C@H](Oc2ccccc2)CN1C(=O)c1cc2ccccc2[nH]1 | inactive
COc1ccccc1C(=O)NCc1nnc2ccc(-c3ccc(C)cc3)nn12 | inactive
COc1ccc(-c2cc3c(=O)n(CCNC(=O)c4ccc(C)c(F)c4)ccn3n2)cc1 | inactive
O=C(Nc1ccc(F)cc1)Nc1nnc(SCC(=O)N2CCCCC2)s1 | inactive
C=C(C)COc1ccc(-c2[nH]ncc2Oc2ccccc2OCC)c(O)c1 | 2.99 µM (active)
COc1ccc(N2C(N)=NC(N)=NC23CCCC3)cc1 | inactive
O=C(c1ccccc1-c1ncc[nH]1)N1CC[C@@H](c2ccc3c(c2)OCO3)[C@H](O)C1 | inactive
C[C@H](C(=O)N1CCCC1)C1CC[C@@]2(C)Cc3sc(NC(=O)C4CC4)nc3[C@@H](C)[C@@H]2[C@H]1O (some centres undefined) | inactive
N#Cc1cccc(C(=O)N2CCCN(Cc3ccncc3)C(c3ccccc3)CC(=O)NCC2)c1 (centres undefined) | 7.5 µM (active)
Cc1ncsc1CN1CCCN(Cc2ccncc2)C(c2ccccc2)CC(=O)NCC1 (centres undefined) | 8.41 µM (active)
CC(C)(C)CC(C)(C)c1ccc(O)c(CN2CCN(CCC#N)CC2)c1 | 0.842 µM (active)
O=C1CCN(Cc2ccc(F)cc2F)CCCC(c2nc(-c3cnccn3)no2)CCN1 (centres undefined) | inactive
Cc1ccnc(NS(=O)(=O)c2ccc(NC(=O)C(C)(C)C)cc2)n1 | inactive
O[C@H]1[C@H](NCc2ccc(-c3ccccc3)cc2)[C@H]2CO[C@H](O2)[C@@H]1Oc1ccccc1 | inactive
